Here are results for twelve molecules from PubChem BioAssay (NCATS).

Each structure is given as a SMILES string. Results filed as inconclusive are left out. Entries that show only a call come without a potency. A number with no mark means an inactive call. The source made the active and inactive calls. Calls come from the whole dose curve; as a rule, active = well fitted inhibition curve with a large enough effect; inconclusive = small, poorly fitted or top-dose-only effect; inactive = flat fitted curve, though single readings scatter.

A short description of this assay: P-glycoprotein substrates identified in KB-8-5-11 adenocarcinoma cell line, qHTS therapeutic library screen (AID 1346987). Note: nearly all actives have a fitted effect of over 65% in size. The conditions noted are these: KB-8-5-11 (P-gp overexpressing) viability, CellTiter-Glo, 72 h; series mostly up to 44.5 µM. The gist of the method: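 KB-8-5-11: colchicine-selected sub-line of KB-3-1 over-expressing P-gp; assay medium lacked colchicine. 72 h drug exposure at 37 degree C, CellTiter-Glo.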
As for `COc1cc(O[C@@H]2O[C@H](CO[C@H]3OC[C@](O)(CO)[C@H]3O)[C@@H](O)[C@H](O)[C@H]2O)cc(OC)c1O`, the Potency result is “inactive”. Still for that read-out and setting: the value for `COc1cccc2c1c(O)c(C(=O)N(C)c1ccc(C(F)(F)F)cc1)c(=O)n2C` was “inactive”. As to `C[C@@H]1O[C@@H](OC2C(CO)OC(OCC3OC(OC(=O)[C@]45CCC(C)(C)CC4C4=CCC6[C@@]7(C)CC[C@@H](O)[C@](C)(C(=O)O)C7CC[C@@]6(C)[C@]4(C)CC5)C(O)C(O)C3O)C(O)C2O)[C@H](O)[C@H](O)[C@H]1O` (some centres not stated), the activity change, negative = cytotoxicity is 5.62% [at 9.29 µM]. Consider `CC(C)Oc1ccc(-c2nc(-c3cccc4c3CCC4NCCC(=O)O)no2)cc1C#N` (configuration not stated), for which the Potency entry is “inactive”. Regarding `CC(=O)NCC1CN(c2ccc(-c3ccc(CNCc4cn[nH]n4)cc3)c(F)c2)C(=O)O1` (configuration not stated), the Potency entry is “inactive”. The same measure, in the same setting: the value for `COC(=O)[C@H](O)[C@H]1C(C)(C)[C@H](OC(C)=O)[C@@]2(O)C(=O)[C@]1(C)C1CC[C@]3(C)C(CC(=O)O[C@H]3c3ccoc3)[C@]13O[C@@H]32` (some centres not stated) was “inactive”; that for `CSCC1OC(n2cnc3c(=O)[nH]cnc32)C(O)C1O` (configuration not stated) was “inactive”; that for `COc1cncc(C#Cc2ccccn2)c1` was “inactive”. On the same count and under the same terms, the value for `Cc1onc(-c2ccccc2Cl)c1C(=O)N(C)c1ccc(Cl)cc1` was “inactive”; that for `C/C(=C\CC[C@H](CO)[C@@H]1CC[C@]2(C)C3=C(CC[C@@]12C)[C@@]1(C)CCC(=O)C(C)(C)C1CC3)C(=O)O` (some centres not stated) was “inactive”; that for `CC1=C2C3OC(=O)C(C)C3(O)CCC2(C)CCC1` (configuration not stated) was “inactive”.

As to `CN1CCN(c2nc(-c3ccc(C(=O)NC4(C(=O)NCC#N)CCCCC4)cc3)cs2)CC1`, the Potency entry is “inactive”.
